Source: PubChem BioAssay (NMMLSC)
Anthrax LF inh2 = blocks Bacillus anthracis lethal factor protease | multiplex microsphere protease cleavage assay, LF | inhibition, % at 10 µM | 0.12% of 360,000 active | AID 588501
Bead autofluor = counter-screen for toxin protease inhibitors: compound fluorescence; 3.1% of 360,000 active; compound autofluorescence counterscreen, microsphere flow cytometry; stronger effect = higher value; fluorescence intensity (test concentration not listed); in the data active = fluorescence intensity above about 16000; inconclusive = no clear call, values can overlap the other calls
BoNT F protease = blocks Botulinum neurotoxin F light chain protease; Multiplex microsphere protease cleavage assay, flow cytometry; inhibition, % at 10 µM; 0.22% of 360,000 active; in the data active = inhibition above about 35%, passing the limit was not always enough; inconclusive = no clear call, values can overlap the other calls
BoNT A protease = BoNT A light chain protease inhibition; AID 588499; inhibition, % at 10 µM; 0.17% of 360,000 active; multiplex microsphere protease substrate cleavage, flow cytometry
Of the large screens only hits and unclear results are named; the others gave an inactive call. Rows were chosen to be rich in hits. Some 3.5% of all compounds tested hit in one or more screens of this group. Cut-off read from the data, not from the text of the source, unless noted: active = inhibition above about 30%; inconclusive = no clear call, values can overlap the other calls; inactive = below that.

CCN1C(=O)[C@@H]2[C@@H]3CN(S(=O)(=O)c4ccc(C)cc4)[C@@H](c4ccccc4F)[C@@H]3C(=O)C[C@@H]2C1=O	none
CCCNC(=O)C1(C)CCCN(C(=O)COc2ccc(C(C)(C)C)cc2)C1 (centres undefined)	none
COC(=O)Cc1cc(=O)[nH]c(/N=C(\N)Nc2ccc(C)cc2C)n1	none
CCOC(=O)C1=C(N)n2c(s/c(=C/c3ccco3)c2=O)=C(C(=O)OC)C1c1ccco1 (centres undefined)	Bead autofluor 20070, BoNT A protease inconclusive
Nc1nncn1C(=O)CCc1ccccc1	Bead autofluor 22172, BoNT A protease inconclusive
Cc1cc(=O)oc(C)c1C(=O)NCCNC(=O)c1c(C)cc(=O)oc1C	none
CCOc1cc2[nH]c(=S)n(CCCC(=O)N3CCC4(CC3)OCCO4)c(=O)c2cc1OCC	Bead autofluor 22729
CC1(c2nnnn2-c2ccc3c(c2)OCCO3)CCC(=O)N1CC(F)(F)F (centres undefined)	none
CCN(c1ccccc1)S(=O)(=O)c1ccc(OC)c(OC)c1	none
CN(C)CCNc1ncnc2c1ncn2[C@H]1CN(Cc2cccs2)C[C@@H](CO)O1	none
COc1ncnc2c1oc1nc(CC(C)C)c3c(c12)CC(C)(C)OC3	Bead autofluor 23399
Cc1csc(NC(=O)CSc2nnc3ncccn23)n1	Bead autofluor 22164
O=C(NCCCN1CCOCC1)c1cccs1	Bead autofluor 19558, BoNT A protease inconclusive
O=C1CSC(c2ccccc2)N1Cc1ccccc1 (centres undefined)	Bead autofluor 16347, BoNT F protease inconclusive
CCOC(=O)C1CCCN(C(=O)C(=O)c2cn(CC(=O)N3CCOCC3)c3ccccc23)C1 (centres undefined)	Bead autofluor 19022
Cc1cc(NC(=O)COc2ccc3ccccc3c2Br)no1	none
COc1ccc(-n2c(COc3ccccc3)nnc2SCc2ccc(C#N)cc2)cc1	Bead autofluor 19781
O=C1NC(=O)N(CCC2=CCCCC2)C(=O)/C1=C/c1cccs1	Anthrax LF inh2 inconclusive, BoNT F protease 37
C=CCn1c(SCC(=O)Nc2ccc(Br)cc2)nc(O)cc1=O	none
CC(C)(C)c1ccc(C(=O)N2CCC2(C)C(=O)Nc2cnc3ccccc3c2)cc1 (centres undefined)	none
CC1(C(=O)NS(=O)(=O)C2CC2)CCCN(C(=O)COCc2ccccc2)C1 (centres undefined)	none
O=C(c1cc2ccccc2oc1=O)N1CCN(C(=O)C2CCCO2)CC1 (centres undefined)	Bead autofluor 25648
Cc1cccc(C)c1OCC(O)CNC(C)(C)C (centres undefined)	Bead autofluor 16186
Cc1nc(NC(=O)C(C)(C)C)sc1C(=O)Cn1cc(CCCC#N)nn1	none
CCOC(=O)Cn1c(S(=O)(=O)Cc2cccc(F)c2)nc(-c2ccccc2)c1-c1ccccc1	none
O=C(CN1CCOCC1)NCc1ccccc1	none
CCOC(=O)CSc1nc2cc(C(=O)N3CCC(C(N)=O)CC3)ccc2c(=O)n1-c1ccccc1	Bead autofluor 21305
CCOC(=O)[C@]12CCC=C1N(Cc1cccc3ccccc13)C(=O)[C@H](CC(=O)NCCC(C)C)C2	none
COc1ccc(/C=C(/C#N)C(=O)NC2CCCCC2)cc1Br	BoNT F protease 35.8
CCNC(=S)NNC(=O)c1cc(C2CC2)nc2ccccc12	Bead autofluor 22689
O=C1NC(Cc2ccc(O)cc2)c2nc3ccc(F)cc3c(=O)n2-c2ncccc21 (centres undefined)	none
Oc1c(Cl)cc(Cl)cc1/C=N/Nc1ncc(Br)cn1	none
O=C(O)c1ccc(NC(=S)Nc2ccc(S(=O)(=O)Nc3ccccn3)cc2)cc1	none
COc1ccccc1-n1c(C)nnc1SCC(=O)Nc1cc(C)cc(C)c1	Bead autofluor 23628
Nc1nnc(SCc2ccc(F)cc2)n1-c1ccccc1	Bead autofluor 21997
O=C(NNC(=O)C1CCCCC1)c1cnccn1	Bead autofluor 22696
Clc1ccc(/C=N/Nc2nnc(Cl)c3ccccc23)cc1	none
Cc1ccc(S(=O)(=O)N(C)c2ccc3c(c2)C(=O)c2ccccc2-3)cc1	none
CCc1nc(SCC(=O)NNC(=O)C2CCCCC2)c2ccccc2n1	Bead autofluor 21748, BoNT A protease inconclusive
CCCNC(=O)c1cc(C2CCCN(C(=O)C3CC3)C2)on1 (centres undefined)	none
COc1cccc(-c2nc3nc(C)cc(C)n3c2NCc2ccccc2)c1	none
Cc1ccc(S(=O)(=O)Nc2ccc3c(c2)C(=O)N([C@@H](C)CO)C[C@@H](C)[C@@H](CN(C)CC2CC2)OCCCC[C@@H](C)O3)cc1	none
CCC(NC(=O)OC(C)(C)C)C(=O)Oc1ccc2c3c(c(=O)oc2c1)CCC3 (centres undefined)	Bead autofluor 17288
CC1CCCN(c2oc(-c3cccc4ccccc34)nc2C#N)C1 (centres undefined)	Bead autofluor 17536
COc1ccc(/C=C/C(=O)Nc2ccc(C)c(S(=O)(=O)N3CCOCC3)c2)cc1	none
